The test system of assay [1] is RAW-Dual. The experiment in a line: NF-kB SEAP reporter activity, fold change vs agonist alone; higher = enhanced NF-kB activity. The following applies: library stock concentration (final ~1000-fold dilution): 10 mM. The procedure, abridged: (§1)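 Reporter activity is given as fold change relative to agonist-alone wells. To measure it, 50 nL of library stock was pin-tooled onto RAW-Dual macrophages (50,000 cells/well, DMEM, 384-well plates), a PRR agonist followed 1 h later, and cells stayed at 37 °C, 5% CO2. Twenty hours on, supernatant was assayed for IRF (QuantiLuc luminescence) and NF-κB (QuantiBlue, 620 nm absorbance), and wells under 70% of agonist-control IncuCyte confluency in both mask sets were marked cytotoxic.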

Assay [2] deals with RAW-Dual. Put plainly: NF-kB SEAP reporter activity, fold change vs agonist alone; cytotoxicity flag (confluency mask): not cytotoxic; higher = enhanced NF-kB activity. Put shortly: as §1
The test system of assay [3] is RAW-Dual. Put plainly: NF-kB SEAP reporter activity, fold change vs agonist alone; cytotoxicity flag (confluency mask): cytotoxic (confluency <70% of control); higher = enhanced NF-kB activity. Put shortly:
as §1

The mark [4] stands for this setting: cytotoxicity flag (confluency mask): not cytotoxic, agonist: Imiquimod (TLR7) […].
Setting [5] is: cytotoxicity flag (confluency mask): not cytotoxic, agonist: MPLA (TLR4) […].
Setting [6] is: agonist: ODN 1826 (TLR9) 0.5 ug/mL.
The mark [7] stands for this setting: agonist: Pam2CSK4 (TLR2/6) 0.1 ug/mL.
The mark [8] stands for this setting: agonist: Pam3CSK4 (TLR2/1) 0.1 ug/mL.
Setting [9] is: cytotoxicity flag (confluency mask): cytotoxic (confluency <70% of control), agonist: Imiquimod (TLR7) […].
Where [10] appears, read: cytotoxicity flag (confluency mask): cytotoxic (confluency <70% of control), agonist: MPLA (TLR4) […].

Twelve compounds from the supplement of paper PMC10037445 can be followed below.

Over roughly 2,900 compounds, “NF-kB SEAP reporter activity, fold change vs agonist alone” has its median near 0.99; the highest 2% begin near 2.6. Shown is part of a subset that was picked to be rich in the highest values.

Regarding `C=CC1(C)CC(OC(=O)CSC(C)(C)CNC(=O)C(N)C(C)C)C2(C)C(C)CCC3(CCC(=O)C32)C(C)C1O.Cl` (stereo unspecified), the “NF-kB SEAP reporter activity” value in the assay with RAW-Dual [1] (setting [4]) stood at 0.86; in the assay on RAW-Dual [1] (setting [5]), 1.25.

For the compound `C=CC1(C)CC(OC(=O)CSC(C)(C)CNC(=O)C(N)C(C)C)C2(C)C(C)CCC3(CCC(=O)C32)C(C)C1O.Cl` (stereo unspecified) (library stock concentration (final ~1000-fold dilution): 10 mM), the “NF-kB SEAP reporter activity” value in the assay on RAW-Dual [2] (agonist: LPS (TLR4) 0.1 ug/mL) came to 1.22; in the assay on RAW-Dual [2] (setting [6]) it was 0.971; in the assay on RAW-Dual [2] (setting [7]), 0.669; in the assay with RAW-Dual [2] (setting [8]), 0.845.

For the compound `CCCCCCCCCCCCCCCC(=O)NC(CCSC)C(=O)NCC(=O)NC(Cc1ccc(O)cc1)C(=O)NC(CCC(N)=O)C(=O)NC(CCCCN)C(=O)NC(CCCCN)C(=O)NC(CC(C)C)C(=O)NC(CCCNC(=N)N)C(=O)NC(CO)C(=O)NC(CCSC)C(=O)NC(C(=O)NC(CC(=O)O)C(=O)NC(CCCCN)C(=O)NC(Cc1ccc(O)cc1)C(=O)NC(CCCNC(=N)N)C(=O)NC(CC(C)C)C(=O)O)C(C)O` (stereo unspecified), the “NF-kB SEAP reporter activity” value in the assay with RAW-Dual [1] (setting [9]) and in the assay on RAW-Dual [1] (setting [10]) was 1.02 in each case.

For the compound `CCCCCCCCCCCCCCCC(=O)NC(CCSC)C(=O)NCC(=O)NC(Cc1ccc(O)cc1)C(=O)NC(CCC(N)=O)C(=O)NC(CCCCN)C(=O)NC(CCCCN)C(=O)NC(CC(C)C)C(=O)NC(CCCNC(=N)N)C(=O)NC(CO)C(=O)NC(CCSC)C(=O)NC(C(=O)NC(CC(=O)O)C(=O)NC(CCCCN)C(=O)NC(Cc1ccc(O)cc1)C(=O)NC(CCCNC(=N)N)C(=O)NC(CC(C)C)C(=O)O)C(C)O` (stereo unspecified) (library stock concentration (final ~1000-fold dilution): 10 mM), the “NF-kB SEAP reporter activity” value in the assay with RAW-Dual [3] (agonist: LPS (TLR4) 0.1 ug/mL) worked out at 0.885; with RAW-Dual [3] (setting [6]), 0.714; in the assay with RAW-Dual [3] (setting [7]) it was 0.614; with RAW-Dual [3] (setting [8]), 0.68.

With `COc1ccc(Oc2cc(NCCC(F)(F)F)c3ncc(-c4ccc(C(=O)NC5CC5)c(C)c4)n3n2)c(F)c1F`, the “NF-kB SEAP reporter activity” value with RAW-Dual [1] (setting [4]) is 1.19; with RAW-Dual [1] (setting [5]), 1.32.

As for `COc1ccc(Oc2cc(NCCC(F)(F)F)c3ncc(-c4ccc(C(=O)NC5CC5)c(C)c4)n3n2)c(F)c1F` (library stock concentration (final ~1000-fold dilution): 10 mM), the “NF-kB SEAP reporter activity” value in the assay with RAW-Dual [2] (agonist: LPS (TLR4) 0.1 ug/mL) came out at 2.44; in the assay on RAW-Dual [2] (setting [6]), 1.78; in the assay with RAW-Dual [2] (setting [7]) it was 0.636; with RAW-Dual [2] (setting [8]), 0.913.

In the case of `COc1cccc(CCc2ccccc2OCC(CN(C)C)OC(=O)CCC(=O)O)c1.Cl` (stereo unspecified), the “NF-kB SEAP reporter activity” value amounted to 1.22 in the assay on RAW-Dual [1] (setting [4]) and 1.03 in the assay with RAW-Dual [1] (setting [5]).

As to `COc1cccc(CCc2ccccc2OCC(CN(C)C)OC(=O)CCC(=O)O)c1.Cl` (stereo unspecified) (library stock concentration (final ~1000-fold dilution): 10 mM), the “NF-kB SEAP reporter activity” value with RAW-Dual [2] (agonist: LPS (TLR4) 0.1 ug/mL) came to 1.33; in the assay on RAW-Dual [2] (setting [6]) it was 0.733; in the assay on RAW-Dual [2] (setting [7]), 1.03; in the assay on RAW-Dual [2] (setting [8]), 0.924.

In the case of `Cc1cc(C)cc(C(=O)NOCCCCCC(=O)NO)c1` (library stock concentration (final ~1000-fold dilution): 10 mM), the “NF-kB SEAP reporter activity” value in the assay on RAW-Dual [3] (agonist: LPS (TLR4) 0.1 ug/mL) was found to be 5.28; in the assay on RAW-Dual [3] (setting [6]), 2.33; in the assay with RAW-Dual [3] (setting [7]), 0.935; with RAW-Dual [3] (setting [8]), 1.43.

On to `Cc1cc(Cl)ccc1OCCCC(=O)NO` (library stock concentration (final ~1000-fold dilution): 10 mM), for which the “NF-kB SEAP reporter activity” value was 1.51 in the assay on RAW-Dual [2] (agonist: LPS (TLR4) 0.1 ug/mL), 0.823 with RAW-Dual [2] (setting [6]), 0.939 in the assay with RAW-Dual [2] (setting [7]) and 0.726 in the assay with RAW-Dual [2] (setting [8]).

As to `Cc1cc(Cl)ccc1OCCCC(=O)NO`, the “NF-kB SEAP reporter activity” value was 1.35 in the assay with RAW-Dual [1] (setting [4]) and 1.31 in the assay with RAW-Dual [1] (setting [5]).

Regarding `Cc1cc(C)cc(C(=O)NOCCCCCC(=O)NO)c1`, the “NF-kB SEAP reporter activity” value in the assay on RAW-Dual [1] (setting [9]) worked out at 1.41; in the assay on RAW-Dual [1] (setting [10]) it was 2.74.
